Bioassay records deposited in PubChem by several laboratories.
This is a sample that favours compounds with a hit; in the whole collection about 0.97% have one here.
TcdB inh: TcdB glycohydrolase inhibition; P18177; inhibition, % at 9.99 µM; 350,000 tested, 0.24% active; TcdB glycohydrolase enzymatic assay, plate reader; in the data active = inhibition above about 10%
Mtb bLac sens: beta-lactam sensitization of Mtb H37Rv | M. tuberculosis H37Rv growth with meropenem, percent inhibition | inhibition, % at 25 µM | 330,000 tested, 0.27% active; call rule not given here;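 note: growth measured after seven days incubation then overnight dye step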
Rv3671c inh: inhibits the M. tuberculosis serine protease Rv3671c; P9WHR9; 320,000 tested, 0.048% active; inhibition, % at 5.96 µM; in the data active = inhibition above about 38%;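 note: extracellular domain of Rv3671c used as enzyme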
RecA intein inh: blocks M. tuberculosis RecA intein splicing; AID 2221; cell-free RecA intein splicing, fluorescence; inhibition, % (no concentration beside the values); 290,000 tested, 0.75% active; P9WHJ3; in the data active = inhibition above about 30%
Mtb UGM inh: inhibitors of M. tuberculosis UDP-galactopyranose mutase; P9WIQ1; AID 504406; inhibition, % at 10 µM; purified UGM, fluorescence polarization probe displacement; 320,000 tested, 0.06% active; in the data active = inhibition above about 10%, passing the limit was not always enough
MazEF act: activators of E. coli MazEF toxin-antitoxin RNase. 350,000 tested, 0.32% active. activation, % at 20 µM. AID 504720. FAM/BHQ RNA-DNA oligo cleavage fluorescence, 5 h. P0AE70; in the data active = activation above about 50%
Numbers stand for hits; 0 = inactive; - = no result shown; + = active, no number; ! = a repeat was not active.

SMILES	TcdB inh	Mtb bLac sens	Rv3671c inh	RecA intein inh	Mtb UGM inh	MazEF act
CC1CCN(c2ccc3c(c2)S(=O)(=O)c2cccc(C(=O)NCc4ccc(F)cc4)c2C3=O)CC1	0	0	0	-	0	+
C[C@H]1CN([C@@H](C)CO)C(=O)c2cc(NC(=O)Nc3ccccc3)ccc2O[C@H]1CN(C)Cc1ccc(Oc2ccccc2)cc1	0	-	-	-	-	-
C=C1CCN(Cc2ccccc2)S(=O)(=O)c2ccccc21	11	0	0	0	0	0
O=C(Oc1ccc(-n2cnnn2)cc1)c1ccco1	-	0	0	37.8	0	0
Oc1ccc(-c2nc3cnccn3c2Nc2ccc3c(c2)OCCO3)cc1	20	0	0	0	0	0
O=C(Nc1ccccc1F)N1C[C@@H]2N[C@H](C1)C2c1ccc(-c2cccc(F)c2)cc1 (some centres not stated)	23.5!	-	-	-	-	-
CC(C)CC#Cc1ccc2c(c1)O[C@@H](CN(C)CC1CCOCC1)[C@@H](C)CN([C@@H](C)CO)S2(=O)=O	0	-	-	-	-	-
COC(=O)C1=NN(C(=O)c2cccc(Br)c2)C(O)(c2ccc(Cl)cc2)C1 (configuration not stated)	0	0	0	36.5	0	0
COc1cccc(/C=C/C(=O)c2ccc(NS(=O)(=O)c3ccc(C)cc3)cc2)c1	-	0	0	33.9	0	0
CNC[C@@H]1Oc2c(NC(=O)Nc3c(C)noc3C)cccc2C(=O)N([C@H](C)CO)C[C@H]1C	0	-	-	-	-	-
COc1cccc2c1C(=O)c1c(O)c3c(c(O)c1C2=O)C[C@@](O)(C(C)=O)C[C@@H]3O[C@H]1C[C@H](N)[C@H](O)[C@H](C)O1	0	-	-	-	-	0
O=C(Nc1ccc(Nc2ccccc2)cc1)c1ccc(Cl)c([N+](=O)[O-])c1	0	0	0	0	0	77.9
O=C1C(=O)c2cccc3cccc1c23	0	0	0	0	0	0
COCC(=O)N(C)C[C@H]1Oc2ncc(C#Cc3ccc(F)cc3)cc2C(=O)N([C@@H](C)CO)C[C@H]1C	0	-	-	-	-	-
Cc1ccc(CN2C(=O)CN=C(c3ccccc3)c3ccccc32)cc1	12.3	0	0	0	0	0
C[C@@H]1CN([C@H](C)CO)C(=O)CCCn2cc(nn2)CO[C@@H]1CN(C)S(=O)(=O)c1ccc(Oc2ccccc2)nc1	0	-	-	-	-	-
Nc1nc(N)c2cc([N+](=O)[O-])ccc2n1	0	-	-	-	-	0
O=C(C[C@@H]1CC[C@H]2[C@@H](COC[C@@H](O)CN2Cc2ccc(C(F)(F)F)cc2)O1)NCCc1ccccc1	0	-	-	-	-	-
CC1(C)CC(=O)C2=C(C1)OC(N)=C(C#N)C2c1cccc(OC(=O)c2ccco2)c1 (configuration not stated)	0	0	0	0	0	0
Cc1[nH]n(-c2ccccc2)c(=O)c1N=Nc1ccc(Cl)cc1	0	0	0	0	0	0
CCCOc1ccc(/C=c2\sc3nc(-c4ccco4)nn3c2=O)cc1OCC	-	0	0	0	0	218
Cc1[nH]nc(-c2ccc(O)cc2O)c1Oc1ccccc1	11	0	0	0	0	0
C=C(C)C(=O)NC1=NN(c2ccccc2)C(=O)C1	-	0	0	73	0	0
C=CCNc1nc(Cl)nc(Nc2cc(Cl)ccc2OC)n1	0	0	-	0	0	57.8
CC1=NNC(=O)C1C(c1cccc(O)c1)C(C#N)C#N (configuration not stated)	0	0	0	59.6	0	0
SMILES	TcdB inh	Mtb bLac sens	Rv3671c inh	RecA intein inh	Mtb UGM inh	MazEF act
COc1cccc2c1C(=O)c1c(O)c3c(c(O)c1C2=O)C[C@@](O)(C(=O)CO)C[C@@H]3O[C@H]1C[C@H](N)[C@@H](O)[C@H](C)O1	-	0	0	0	38	0
C[C@H](O)C#Cc1cnc2c(c1)C(=O)N([C@@H](C)CO)C[C@H](C)[C@@H](CN(C)C(=O)Nc1ccc(F)cc1)O2	0	-	-	-	-	-
CCOc1cc(/C=C2/NC(=S)NC2=O)ccc1OCc1ccc([N+](=O)[O-])cc1	-	0	0	0	0	0
O=C(C1CC1)N1C[C@H]2[C@@H](c3ccccc31)[C@H](CO)N2C(=O)c1ccccn1	0	-	-	-	-	-
CCOC(=O)CSc1nc2cc3c(cc2cc1C)OCO3	0	0	0	0	0	0
CNC(=O)C1Cc2c(-c3ccccc3Oc3ccccc3)ccnc2O1 (configuration not stated)	13	-	-	-	-	-
COc1ccc(-c2nnn(Cc3ccccc3)n2)cc1OC	0	0	0	-	0	0
C[C@H]1CN([C@@H](C)CO)C(=O)c2cc(C3=CCCC3)cnc2O[C@@H]1CN(C)C(=O)CN1CCOCC1	0	-	-	-	-	-
Cn1c(=O)c2[nH]c(=S)n(Cc3ccccc3)c2n(C)c1=O	50	-	-	-	-	0
Cc1cccc(C(=O)c2cnc3ccccc3c2-c2ccccc2)c1	-	0	0	32.9	0	0
CSc1nc(Cl)cc(Nc2ccc(O)cc2)n1	15	0	0	0	0	0
CS(=O)(=O)c1ccc(Sc2nc3ccccc3[nH]2)c([N+](=O)[O-])c1	-	0	0	0	0	0
Cc1nnsc1S(=O)c1ccc(Cl)cc1 (configuration not stated)	0	0	0	0	0	0
Cc1ccc(S(=O)(=O)Oc2cccc(/C=N/Nc3ccc(C(=O)O)cc3)c2)cc1	11.1	0	0	0	0	0
CC(C)(Oc1ccc(Cl)cc1)C(=O)NC1=NN(c2ccccc2)C(=O)C1	-	0	0	0	0	0
Cc1cccc(NC(=O)c2ccc(NCCc3ccccc3)c([N+](=O)[O-])c2)c1	0	0	0	0	0	575.3
Cc1cc(C(=O)Nc2ccc(Nc3ccccc3)cc2)ccc1[N+](=O)[O-]	0	0	0	0	0	0
Cc1ccc(S(=O)(=O)N[C@H]2C=C[C@@H](CC(=O)NCCc3ccncc3)O[C@H]2CO)cc1	0	-	-	-	-	-
N/C(=N\OC(=O)c1cccc2ccccc12)c1cccc([N+](=O)[O-])c1	-	0	0	0	0	55.2
Cc1ccc(-n2[nH]c(C)c(C=Nc3ccc4[nH]c(=O)[nH]c4c3)c2=O)cc1C	-	0	0	0	0	62.7
Cc1ccc(C)c2nc(Cl)c(C3NC(=O)c4ccccc4N3)cc12 (configuration not stated)	10.4	0	0	0	0	0
